# Screening results: PubChem, National Center for Advancing Translational Sciences (NCATS)
# The list is not random: actives were taken first. Their share in the collection is about 21%.
# CHX counter – Cycloheximide Counterscreen for Small Molecule Inhibitors of Shiga Toxin; cell reporter, cycloheximide protein synthesis inhibition counterscreen; max response, %; 300,000 tested, 12% active; in the data active means max response mostly above about 13%, no sharp cut-off; inactive means mostly below about 14%; further: read at 38.3 µM for the half of the compounds with a filed dose; 0% is about no effect
# NS1 function inh – qHTS Assay for Inhibitors of Influenza NS1 Protein Function | Potency, µM (highest dose often 46.1 µM), inactives show at the top dose activity, positive = more growth | AID 2326, 2010 | 270,000 tested, 0.4% active; calls by dose curve; further: potency means the concentration at half of the fitted maximal effect; actives are rising curves; nearly all actives have a fitted effect of over 50% in size
#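 Compounds were scored for reversing the slow growth caused by influenza A NS1 in S. cerevisiae, measured by optical density at 600 nm. Assay medium contained 2% galactose at pH 6.0; NS1-free yeast of the same strain were the positive control.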
# Pf growth 48h – Primary qHTS for delayed death inhibitors of the malarial parasite plastid, 48 hour incubation; 310,000 tested, 5.9% active; P. falciparum luciferase growth in erythrocytes, 48 h; Potency, µM (series often up to 28.7 µM), inactives show at the highest dose activity change, negative = inhibition, hits mostly inhibitors; further: potency means the concentration at half of the fitted maximal effect; on the % scale 0 is the no-effect control and ±100 the full control effect
#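 Firefly luciferase activity from engineered P. falciparum reports growth; inhibitors lower the luminescent signal. Cultures contained 2% hematocrit erythrocytes at 0.1% final parasitemia.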
# Pf growth 96h – Primary qHTS for delayed death inhibitors of the malarial parasite plastid, 96 hour incubation; 320,000 tested, 6.9% active; Potency, µM (doses to about 28.7 µM), for inactives: at the highest dose activity change, negative = inhibition, usual class: inhibitors; P. falciparum luciferase reporter growth, 96 h; further: potency means the concentration at half of the fitted maximal effect; on the % scale 0 is the no-effect control and ±100 the full control effect
#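 Compounds incubated with erythrocytes infected by luciferase-expressing P. falciparum (2% hematocrit, 0.05% parasitemia final) for 96 hours, 37 C in 5% CO2. Growth inhibition scored as decreased luciferase luminescence.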
# Shiga inhibitor – A qHTS for Small Molecule Inhibitors of Shiga Toxin; inhibition, % at 38.7 µM; 290,000 tested, 9.2% active; Vero cells, Shiga toxin protein synthesis inhibition reporter; AID 2315, 2010; in the data active means inhibition mostly above about 28%, no sharp cut-off; inactive means mostly below about 43%; further: 0% is about no effect
# Sm TGR block – qHTS Assay for the Inhibitors of Schistosoma Mansoni Peroxiredoxins | 360,000 tested, 3% active | purified TGR, DTNB reduction, TNB absorbance 405 nm | Potency, µM (titrated, usually from 114 µM), for the others: top-dose activity change, negative = inhibition, hits mostly inhibitors | Schistosoma mansoni thioredoxin glutathione reductase (TGR), Q962Y6 | AID 485364, 2010; further: potency means the concentration at half of the fitted maximal effect; on the % scale 0 is the no-effect control and ±100 the full control effect; nearly all actives have a fitted effect of over 60% in size
#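 First, TGR (20 nM dispensed) and NADPH were mixed with compound. Second, a 15 min room-temperature incubation followed. Third, further NADPH and then DTNB were added to start the reaction. Finally, TNB absorbance was monitored kinetically.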
# NS1 inh valid – Assay for Inhibitors of Influenza NS1 Protein Function: Hit Validation; shares compounds with NS1 function inh; influenza NS1 function cell assay, 15-point titration; activity change, negative = inhibition, % at 32.9 µM; 1,400 tested, under 10 active; AID 492980, 2010; calls by dose curve; further: 0% is about no effect
# PR8 titer – Assay for Inhibitors of Influenza NS1 Protein Function: Influenza virus replication assay in MDCK cells infected with virus A/PR/8/34; shares compounds with NS1 function inh; MDCK infected influenza A/PR/8/34, virus titer TCID50; stronger effect = lower value; virus titer (log TCID50), log10 TCID50 at 5 µM; 95 tested, 30% active; AID 504647, 2011; call rule not given here
# The depositor's hits bear a star; ? = inconclusive; . = not tested or not shown; [ ] = dose if it differs, or a comment. Unless noted, the call rests on the fitted dose curve; in most records, active means well fitted curve in the direction sought with a large enough effect; inconclusive means small, poorly fitted or top-dose-only effect, or another doubt; inactive means no such curve, though single readings can be large; an effect the other way counts as inactive or inconclusive.
SMILES,CHX counter,NS1 function inh,Pf growth 48h,Pf growth 96h,Shiga inhibitor,Sm TGR block,NS1 inh valid,others
COc1cccc2sc(N3CCN(c4nc5ccccc5s4)CC3)nc12,1.8,-4.1%,-1.5%,0.0%,-15.1,2.2%,.,
Cc1ccccc1-n1nc(C(=O)O)c(C)c(C#N)c1=O,-3.0,2.82µM*,1.5%,?,-1.5,-2.5%,11.9,
CCN(C(=O)CSc1nnc(C2CC2)n1-c1ccccc1)C1CCS(=O)(=O)C1 (centres undefined),.,.,-13.3%,0.5%,.,0.6%,.,
CCc1ccccc1OCCCOc1ccc(OC)cc1,6.6,2.82µM*,-0.7%,6.9%,32.0,6.5%,-37.6,PR8 titer=8
O=C(COc1ccc2c(c1)oc(=O)c1ccccc12)NC(Cc1ccc(Cl)cc1)C(=O)O (centres undefined),-0.9,11.2µM*,41.9%,25.4%,-5.8,-17.6%,21.9,
O=C(NCc1cccs1)C1CCCN1C(=O)Nc1ccc(Cl)cc1 (centres undefined),-1.3,.,6.7%,13.1%,-6.6,-5.7%,.,
CCCOc1ccc(C(=O)Nc2cc(-c3nn4c(C)nnc4s3)ccc2C)cc1,0.6,4.47µM*,.,-60.8%,14.9,-0.8%,4.6,
CC(=O)Nc1ccc(NS(=O)(=O)c2c(C(=O)N3CCCCCC3)c(C)n(C)c2C)cc1,.,.,.,.,.,1.5%,.,
COc1ccc(-c2cc(C(=O)Nc3nc4ccccc4s3)c3ccccc3n2)cc1OC,16.2*,22.4µM*,4.0%,-32.2%,42.7*,10.8%,-1.6,
CCN1CCN(CCCNC(=O)CCC(=O)N2CC(C)Oc3ccc(C)cc32)CC1 (centres undefined),-2.7,-3.7%,-7.6%,8.7%,-1.0,9.9%,.,
Cn1cccc1Cc1nnc(SCC(=O)Nc2ccccc2F)n1CCc1ccccc1,-2.1,7.08µM*,13.1µM*,-2.4%,-11.6,-26.2%,-3.5,
CCCCNc1nc(SC)nc2nc[nH]c12,.,-8.3%,.,.,.,.,.,
Cn1c(=O)c2c(n(Cc3ccccc3)c1=O)NC(=O)C2CC(=O)NCc1cccc(Cl)c1 (centres undefined),-3.1,14.1µM*,?,?,-10.9,6.3%,3.4,
CCn1c(=O)n(-c2ccc3c(c2)OCO3)c2nc(-c3cc(OC)ccc3OC)nc(C(N)=O)c21,.,.,.,.,.,6.0%,.,
CCOC(=O)N1CCN(CC(=O)N2CCC(C(N)=O)CC2)CC1,-0.9,.,12.5%,6.4%,-5.8,-9.0%,.,
O=C(COc1ccccc1Cl)N1CCN(c2ccc([N+](=O)[O-])c(N3CCCCC3)c2)CC1,0.2,?,?,?,7.5,0.3%,-16.6,
C(=N\N1CCN(Cc2cccc3ccccc23)CC1)/c1cccnc1,-3.9,10µM*,14.4%,?,7.3,-0.9%,-5.1,
COC(=O)c1cc(C(=O)OC)cc(N2C(=O)CC(NNC(=O)c3ccc(C)cc3)C2=O)c1 (centres undefined),11.3,7.08µM*,-3.2%,?,17.9,-2.7%,12.3,
CCc1ccccc1NC(=O)c1ccoc1C,-3.5,-30.1%,8.4%,19.9%,-0.4,-25.8%,.,
CC(C)CC(=O)Nc1sc2c(c1C#N)CC(C)(C)NC2(C)C,0.2,10µM*,0.0%,?,-11.5,13.2%,-1.1,
Cc1c(NC2=C(Cl)C(=O)N(c3ccccc3)C2=O)c(=O)n(-c2ccccc2)n1C,8.4,-46.0%,1.2%,?,2.1,?,.,
CCOc1ccc2c(c1)C(c1ccccc1)=NNC(c1ccccc1)=N2,45.4*,11.2µM*,?,-19.8%,57.4*,-15.1%,-13.2,
O=C(COc1ccc(Cl)cc1)N1CCN(c2ccc([N+](=O)[O-])c(N3CCCCC3)c2)CC1,-1.8,11.2µM*,?,10.4µM*,13.4,-4.3%,?,
CCCOP(=O)(c1ccc(N(C)C)cc1)C(Nc1ccccc1)c1ccc(N(C)C)cc1 (centres undefined),12.8,20µM*,2.62µM*,8.28µM*,17.7,-11.7%,9.4,
Cc1ccc(NCC(=O)Nc2cccc(S(=O)(=O)N(C)C)c2)cc1S(=O)(=O)N1CCCCCC1,.,.,?,?,.,2.9%,.,
SMILES,CHX counter,NS1 function inh,Pf growth 48h,Pf growth 96h,Shiga inhibitor,Sm TGR block,NS1 inh valid,others
N#Cc1nc(-c2ccco2)oc1NCCCN1CCOCC1,-1.5,2.51µM*,.,48.5%,47.2,0.7%,19.9,
O=C(CCN1C(=O)C2CC=C(Cl)CC2C1=O)Nc1ccccc1O (centres undefined),-1.0,?,-6.1%,1.04µM*,-15.2,0.0%,9.3,
COc1ccccc1NC(=O)CN(c1ccc(C)cc1)S(=O)(=O)c1c(C)n[nH]c1C,-5.2,?,?,.,-15.0,13.1%,-11.3,
CC(=O)c1sc(NC(=O)COc2ccc(C(C)C)c(C)c2)nc1C,1.6,3.0%,-1.9%,-18.9%,-5.7,6.5%,.,
Nc1ccc2nc(SCC(=O)Nc3ccc(N4CCOCC4)c(Cl)c3)sc2c1,20.8*,10µM*,13.6%,1.9%,21.7,-12.2%,-6.1,
CCCCCOC(=O)CSc1nc2sc3c(c2c(=O)n1Cc1ccccc1)CC(C)(CC)OC3 (centres undefined),.,.,.,.,.,11.0%,.,
N#Cc1c(Cl)nc(SCc2ccccc2)nc1-c1ccccc1,-3.7,?,9.0%,7.1%,33.8,11.5%,-15.9,
CCCc1cc(C(=O)N(C2CCCCC2)C2CCCCC2)no1,-1.1,-106.2%,.,17.5%,-5.5,13.8%,.,
O=C(CNC(=O)C(c1ccccc1)c1ccccc1)N/N=C\c1ccc(C(=O)O)cc1,11.4,?,-1.8%,1.7%,-9.5,-9.5%,8.3,
COc1ccc(-n2c(Cc3cccn3C)nnc2SCC(=O)Nc2ccc(Cl)cc2)cc1,-3.2,10µM*,11.7µM*,14.9%,-5.6,50.1µM*,-3.6,PR8 titer=8
CCn1cnc2c1c(=O)n(Cc1csc(-c3ccccc3)n1)c(=O)n2Cc1ccccc1,-1.0,21.2%,?,13.6%,-10.4,-4.1%,.,
COc1ccccc1Nc1nc(N)nc(CSC(=S)N2CC(C)CC(C)C2)n1 (centres undefined),10.2,10µM*,?,10.4µM*,18.3,-4.2%,?,
COc1ccc(CNC(=O)Cn2ccc3cc(S(=O)(=O)N4CCCCCC4)ccc32)c(OC)c1,.,.,.,.,.,23.9%,.,
